Source: PubChem (National Center for Advancing Translational Sciences (NCATS))
Most compounds without a hit are left out; they make up all but 12% or so of the library.
PI5P4K alpha inh = blocks human PI5P4K alpha kinase activity; PI5P4Kalpha enzyme, ADP-Glo luminescence, 60 min; stronger effect = lower value; max response, %; P48426; hit rate 1.2% among 330,000; active = max response of -50% or lower; inconclusive = between -30% and -50%; inactive = -30% or higher; also: value at the top dose of about 77 µM
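ADP-Glo luminescence end-point read after a 60 min room-temperature kinase reaction of PI5P4Kalpha plus substrate, initiated with ATP at 5 microM final. Buffer: 0.038 M HEPES pH 7.4, EGTA, 0.1% CHAPS, 5% DMSO.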
G9a inh = blocks human histone lysine methyltransferase G9a; Q96KQ7; G9a H3K9 monomethylation, AlphaScreen, 2 h; Potency, µM (series often up to 102 µM), most hits filed as inhibitors; hit rate 8.8% among 350,000; AID 504332; also: nearly all actives have a fitted effect of over 75% in size
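Readings reflect AlphaScreen signal from monomethyl-H3K9 antibody detection. HMT at 20 nM; substrate b-H3K9 500 nM; cofactor SAM 20 uM; 2 h RT reaction; compounds tested as titrations in qHTS with 15 min preincubation.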
PLK1 PBD block = blocks phosphopeptide binding to human PLK1 polo-box domain | P53350 | Plk1 PBD binding of FITC phosphopeptide, fluorescence polarization | Potency, µM, hits mostly inhibitors | hit rate 2.8% among 360,000; also: series mostly up to about 57 µM; nearly all actives have a fitted effect of over 65% in size
Target sequence (P53350 whole entry, looked up, the tested form may be a part): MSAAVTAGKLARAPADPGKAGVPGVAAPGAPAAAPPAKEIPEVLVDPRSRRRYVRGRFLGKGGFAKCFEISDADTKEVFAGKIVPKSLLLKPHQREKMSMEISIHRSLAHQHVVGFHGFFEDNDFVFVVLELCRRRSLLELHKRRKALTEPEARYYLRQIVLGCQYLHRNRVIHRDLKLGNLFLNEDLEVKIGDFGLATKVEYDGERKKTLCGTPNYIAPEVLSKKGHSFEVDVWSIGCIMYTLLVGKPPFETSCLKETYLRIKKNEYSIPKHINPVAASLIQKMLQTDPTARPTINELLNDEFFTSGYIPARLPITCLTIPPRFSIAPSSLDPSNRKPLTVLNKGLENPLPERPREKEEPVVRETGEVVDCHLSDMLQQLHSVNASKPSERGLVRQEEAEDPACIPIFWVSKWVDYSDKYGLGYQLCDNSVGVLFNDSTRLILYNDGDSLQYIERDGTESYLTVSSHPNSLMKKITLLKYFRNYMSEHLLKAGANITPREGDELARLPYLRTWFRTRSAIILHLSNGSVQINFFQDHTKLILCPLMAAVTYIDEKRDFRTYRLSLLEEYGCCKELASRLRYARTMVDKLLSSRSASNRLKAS
JMJD2A Tudor = blocks the human JMJD2A Tudor domain; O75164; AlphaScreen JMJD2A-Tudor / H3K4me3 peptide binding; Potency, µM (series often up to 114 µM), hits mostly inhibitors; hit rate 4.4% among 390,000; AID 504339; also: nearly all actives have a fitted effect of over 50% in size
BAZ2B inh = inhibitors of human BAZ2B bromodomain; Q9UIF8; Potency, µM (top dose mostly 114 µM), most hits filed as inhibitors; hit rate 4.4% among 360,000; AlphaScreen BAZ2B-H3K14Ac peptide displacement; also: nearly all actives have a fitted effect of over 60% in size
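In this displacement format the biotinylated H3(5-23) peptide acetylated at Lys14 serves as ligand at 50 nM, with BAZ2B at 50 nM in PBS pH 7.4 containing 0.01% Tween-20. Donor and acceptor beads are 10 ug/mL final.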
HP1b chromo inh = blocks HP1-beta chromodomain binding to methylated histone tails | Potency, µM (top dose mostly 114 µM), usual class: inhibitors | hit rate 0.56% among 390,000 | AlphaScreen HP1-beta / biotin-H3K9me3 peptide binding | P83916 | AID 540317; also: nearly all actives have a fitted effect of over 70% in size
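AlphaScreen: HP1-beta (50 nM) preformed 30 min with biotin-H3(1-18)K9me3 peptide (50 nM) in PBS pH 7.4, 0.01% Tween-20. Compound added for 30 min at RT, then streptavidin donor/nickel chelate acceptor beads (10 ug/mL) for 30 min.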
Numbers stand for hits; - = inactive; ? = inconclusive; . = not tested or not shown; [ ] = remark or other dose. Unless noted, calls follow the shape of the dose curve; as a rule, active = well fitted curve in the direction sought with a large enough effect; inconclusive = small, poorly fitted or top-dose-only effect, or another doubt; inactive = no such curve, though single readings can be large; an effect the other way counts as inactive or inconclusive.

SMILES | PI5P4K alpha inh | G9a inh | PLK1 PBD block | JMJD2A Tudor | BAZ2B inh | HP1b chromo inh
COc1ccc(CNC(=O)C(c2ccc(C)o2)N(C(=O)c2snc(C(N)=O)c2N)c2ccccc2OC)cc1 (stereo not drawn) | - | 50µM | - | - | - | -
CC(C)(C)OC(=O)NC(Cc1ccccc1)C(=O)NC1COC2CC(n3cc(F)c(=O)[nH]c3=O)OC12 (stereo not drawn) | . | . | . | - | . | -
CC1(c2nc3ccccc3[nH]2)c2ccccc2C(=O)N1Cc1ccccc1 (stereo not drawn) | - | . | - | . | . | .
O=C(Nc1ccc(NC(=O)C2CC2)cn1)c1ccccc1Cl | - | - | 24µM | -[11.4 µM] | - | -
Cc1ccc(/C=c2\sc3n(c2=O)CN(c2ccc(Br)cc2)CN=3)o1 | - | 8.91µM | ? | -[11.4 µM] | - | -
Cc1cc(C)c(OCC(O)CNC(C)(C)C)c(C)c1 (stereo not drawn) | - | - | 24µM | - | - | -
Cc1ccc(-c2cc(C(=O)N3CCN(c4ccccc4O)CC3)c3ccccc3n2)cc1 | - | 40µM | - | ? | - | -
Cc1cc(NC(=S)Nc2cccnc2)ccc1Br | - | 40µM | - | - | - | -
COc1ccc(O)c(C(c2c(C)[nH][nH]c2=O)c2c(C)[nH][nH]c2=O)c1 | - | - | 7.5µM | -[11.4 µM] | - | -
O=C(O)c1ccc2c(c1)CC(c1ccccc1)OC2=O (stereo not drawn) | - | ? | - | - | - | -
CCCN1C(=O)/C(=C/c2ccc(C)o2)NC1=S | . | 7.9µM | . | . | ? | .
CCc1ccccc1NC(=O)NNC(=O)CCc1ccc(OC)cc1 | - | - | - | - | - | -
Cc1ccc(NC(=O)Cn2c(=O)ccn(Cc3ccccc3)c2=O)cc1S(=O)(=O)N1CCOCC1 | - | . | - | - | . | -
COc1ccc2[nH]c(=O)c(CNc3ccc(C)cc3C)cc2c1 | - | 20µM | - | - | - | -
CC(Nc1ccc(S(=O)(=O)N2CCN(C)CC2)cc1[N+](=O)[O-])c1ccccc1 (stereo not drawn) | - | 39.8µM | - | ? | ? | -
CC(=O)NC1=NN(C(C)=O)C(C)(c2ccccc2)S1 (stereo not drawn) | . | ? | - | - | 44.7µM | -
CN=Cc1sc2ccccc2c1O | . | 50µM | - | - | - | -
O=C(NCc1ccncc1)/C(=C\c1ccc(F)cc1)NC(=O)c1ccccc1 | - | - | - | - | - | -
COc1cccc(C=Nc2ccc3c(c2)OCCO3)c1O | - | -[12.7 µM] | ? | - | - | -
O=S(=O)(c1ccc(Cl)cc1)N1CCN(c2nc(-c3ccc(F)cc3)nc3cc(Cl)ccc23)CC1 | . | . | . | - | . | -
O=C(CSc1cccc[n+]1[O-])Nc1cc(Cl)ccc1[N+](=O)[O-] | - | . | - | - | . | -
O=C(NC(=S)Nc1ccccc1)c1ccc(Br)o1 | - | ? | - | - | - | -
COc1ccc(CCNC/C=C/c2ccccc2)cc1 | - | . | - | - | . | -
COc1ccc2nc(/N=C/c3c(C)[nH]n(-c4ccc(C)cc4C)c3=O)sc2c1 | - | - | - | - | - | -
O=C(/C=C/c1cccc([N+](=O)[O-])c1)N1CCN(S(=O)(=O)c2cccs2)CC1 | - | - | ? | - | ? | -
SMILES | PI5P4K alpha inh | G9a inh | PLK1 PBD block | JMJD2A Tudor | BAZ2B inh | HP1b chromo inh
CC(=O)c1cc2c(=O)c3cc(C)ccc3oc2nc1C | - | -[12.7 µM] | - | - | - | -
O=C(C1CCCN(c2ncnc3c2nc2n3CCCCC2)C1)N1CCN(c2ccc(F)cc2)CC1 (stereo not drawn) | - | - | 26.7µM | ? | - | -
C/C(=C(/CCO)SSCC1CCCO1)N(C=O)Cc1cnc(C)nc1N (stereo not drawn) | - | 12.6µM | - | - | - | -
CCN(CC)S(=O)(=O)c1ccc(OCCNS(C)(=O)=O)cc1 | ? | - | 3µM | 11µM | - | -
COc1ccc(OC)c(CN2CCN(Cc3cc(=O)oc4cc(O)ccc34)CC2)c1 | - | 35µM | - | - | - | -
Cn1nc([N+](=O)[O-])c(C(C#N)c2ccccn2)c(Cl)c1=O (stereo not drawn) | - | 11µM | 30µM | - | - | -
